Laboratory results reported in PubChem BioAssay (Tox21).
Several values for one entry are separate records, joined by “and”; a condition that tells them apart may be missing. Equal values may be shown once. Inconclusive results are not listed. A call without a number means that no potency is given here. Some compounds were tested as several samples or in several runs, with calls that do not always agree. Activity calls are given as the source filed them. Unless noted, the call rests on the fitted dose curve; in most records, active means well fitted curve in the direction sought with a large enough effect in the repeat runs; inconclusive means weak or mixed curves; inactive means no such curve, though single readings can be large; an effect the other way counts as inactive or inconclusive.

Tests used:
[1] = qHTS assay to identify small molecule agonists of the RXR signaling pathway - cell viability counter screen (AID 1159529); further: nearly all actives have a fitted effect of over 50% in size; further: potency means the concentration at half of the fitted maximal effect
Summary of the method: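 Steps: seed RXR-alpha-UAS-bla HEK 293T cells in assay medium containing 2% charcoal-stripped FBS; incubate 5 hr; add compounds in DMSO; incubate 16 hr at 37 C; after the bla read, add CellTiter-Glo and read luminescence at 30 min.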

[2] = qHTS assay to identify small molecule antagonists of the retinoid acid receptor (RAR) signaling pathway - cell viability counter screen (AID 1159551); further: nearly all actives have a fitted effect of over 35% in size; further: potency means the concentration at half of the fitted maximal effect
Summary of the method: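 C3RL4 RARE-luciferase cells, 1,000/well, incubated overnight, then dosed with compound plus 1 uM retinol (final). After 6 hr at 37 C, viability read by CellTiter-Glo ATP luminescence following 30 min at room temperature.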

[3] = qHTS assay to identify small molecule antagonists of the retinoic acid receptor (RAR) signaling pathway (AID 1159552; further: nearly all actives have a fitted effect of over 50% in size; further: potency means the concentration at half of the fitted maximal effect)
Summary of the method: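 Retinol at 1 uM final stimulated RARE-luciferase expression in C3RL4 cells exposed to test compounds for 6 hr at 37 C. Reduced luminescence, read 30 min after detection reagent, indicated pathway antagonism.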

[4] = qHTS assay to identify small molecule agonists of the retinoic acid receptor (RAR) signaling pathway (AID 1159553); settings: C3RL4 RARE luciferase reporter, agonist, 6 h; activation: at 73.3 µM (top of the series) unless noted; further: potency means the concentration at half of the fitted maximal effect
Summary of the method: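 C3RL4 RARE-luciferase cells were seeded at 1,000/well and grown overnight at 37 C, then exposed to compounds for 6 hr at 37 C, 5% CO2. Luciferase reagent was added and luminescence was read after 30 min at room temperature.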

[5] = qHTS assay to identify small molecule antagonists of the estrogen related receptor (ERR) signaling pathway from Tox21 library - cell viability counter screen (AID 1224834); further: nearly all actives have a fitted effect of over 30% in size; further: potency means the concentration at half of the fitted maximal effect
Summary of the method: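 ERR reporter cells, 2,000 per well, rested 6 h, then exposed to compound in DMSO for 17.5 hours at 37 C. Viability read as fluorescence after 30 min with CellTiter-Fluor.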

[6] = qHTS assay to identify small molecule agonists of the constitutive androstane receptor (CAR) signaling pathway - cell viability counter screen (AID 1224836); further: nearly all actives have a fitted effect of over 45% in size; further: potency means the concentration at half of the fitted maximal effect
Summary of the method: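 Cells were seeded and incubated 4 hrs. Compounds were added across 15 concentrations together with PK11195 at 0.75 uM final. Plates were incubated 23 hrs at 37 C. CellTiter-Fluor was added and fluorescence measured.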

[7] = qHTS assay to identify small molecule antagonists of the constitutive androstane receptor (CAR) signaling pathway - cell viability counter screen (AID 1224837); further: nearly all actives have a fitted effect of over 45% in size; further: potency means the concentration at half of the fitted maximal effect
Summary of the method: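 HepG2 cells stably carrying hCAR and CYP2B6-2.2kb reporter, stimulated with 50 nM CITCO and compounds at 15 concentrations for 23 h at 37 C. Viability measured by CellTiter-Fluor fluorescence.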

[8] = target: Nuclear receptor subfamily 1 group I member 3 (Homo sapiens) (UniProt Q14994); assay: qHTS assay to identify small molecule antagonists of the constitutive androstane receptor (CAR) signaling pathway (AID 1224838); further: nearly all actives have a fitted effect of over 40% in size; further: potency means the concentration at half of the fitted maximal effect
Nuclear receptor subfamily 1 group I member 3 (Homo sapiens), sequence (Q14994 whole entry, looked up): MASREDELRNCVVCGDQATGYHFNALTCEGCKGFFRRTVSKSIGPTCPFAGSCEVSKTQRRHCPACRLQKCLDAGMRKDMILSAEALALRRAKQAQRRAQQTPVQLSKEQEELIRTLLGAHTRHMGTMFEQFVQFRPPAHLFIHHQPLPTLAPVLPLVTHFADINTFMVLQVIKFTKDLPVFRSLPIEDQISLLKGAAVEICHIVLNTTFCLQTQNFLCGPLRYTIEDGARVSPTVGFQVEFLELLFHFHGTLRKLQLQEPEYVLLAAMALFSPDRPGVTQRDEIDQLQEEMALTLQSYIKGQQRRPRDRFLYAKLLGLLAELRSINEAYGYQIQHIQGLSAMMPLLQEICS
Summary of the method: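 HepG2 cells stably carrying hCAR and a CYP2B6-2.2kb luciferase reporter, seeded 4 hrs before compound (15 concentrations). Stimulated with 50 nM CITCO for 24 hr at 37 C. ONE-Glo luminescence read after 30 min at room temperature.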

[9] = target: Nuclear receptor subfamily 1 group I member 3 (Homo sapiens) (UniProt Q14994); assay: qHTS assay to identify small molecule agonists of the constitutive androstane receptor (CAR) signaling pathway (AID 1224839); further: nearly all actives have a fitted effect of over 15% in size; further: potency means the concentration at half of the fitted maximal effect
Summary of the method: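 Cells were plated and incubated 4 hrs, then dosed with compounds at 15 concentrations. PK11195 was added to 0.75 uM final. After 24 hrs at 37 C, luciferase luminescence was measured.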

[10] = qHTS assay to identify small molecule antagonists of the estrogen related receptor signaling pathway with the pleiotropic PPARgamma coactivator (PGC) from Tox21 10K library - cell viability counter screen (AID 1224840; active means well fitted cell-killing curve with a large enough effect in the repeat runs, not every such curve was filed as active; further: nearly all actives have a fitted effect of over 40% in size; further: potency means the concentration at half of the fitted maximal effect)
Summary of the method: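 PGC/ERR cells (2,000/well) plated 6 h, then compound-treated for 17.5 h at 37 C. Viability measured by CellTiter-Fluor fluorescence after 30 min at 37 C, multiplexed with the pathway assay.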

[11] = target: Thyrotropin receptor (Homo sapiens) (UniProt P16473); assay: qHTS assay to identify small molecule agonists of the thyroid stimulating hormone receptor (TSHR) signaling pathway (AID 1224843; calls by dose curve; further: nearly all actives have a fitted effect of over 45% in size; further: potency means the concentration at half of the fitted maximal effect)
Thyrotropin receptor (Homo sapiens), sequence (P16473 whole entry, looked up): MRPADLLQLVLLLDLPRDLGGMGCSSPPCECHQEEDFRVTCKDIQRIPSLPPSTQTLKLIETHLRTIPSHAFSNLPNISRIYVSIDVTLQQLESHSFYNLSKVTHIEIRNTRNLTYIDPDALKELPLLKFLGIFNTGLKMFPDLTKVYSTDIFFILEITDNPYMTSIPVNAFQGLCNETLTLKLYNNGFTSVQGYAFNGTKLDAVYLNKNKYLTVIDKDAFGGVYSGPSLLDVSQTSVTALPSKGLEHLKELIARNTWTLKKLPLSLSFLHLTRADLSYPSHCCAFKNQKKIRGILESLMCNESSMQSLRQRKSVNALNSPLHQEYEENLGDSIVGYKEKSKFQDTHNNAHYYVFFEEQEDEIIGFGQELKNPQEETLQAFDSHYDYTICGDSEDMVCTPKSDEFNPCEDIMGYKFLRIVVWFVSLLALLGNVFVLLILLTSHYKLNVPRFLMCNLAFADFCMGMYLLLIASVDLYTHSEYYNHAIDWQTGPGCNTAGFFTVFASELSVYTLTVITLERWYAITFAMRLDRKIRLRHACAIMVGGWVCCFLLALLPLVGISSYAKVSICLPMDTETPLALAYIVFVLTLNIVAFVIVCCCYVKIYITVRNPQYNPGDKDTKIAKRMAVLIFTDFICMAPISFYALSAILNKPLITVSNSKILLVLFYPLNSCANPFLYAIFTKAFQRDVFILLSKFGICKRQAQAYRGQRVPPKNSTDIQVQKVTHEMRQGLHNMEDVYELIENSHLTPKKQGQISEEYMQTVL
Summary of the method: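 Steps: seed 800 TSHR-HEK293 cells per well; add test compound and hold 30 min at ambient temperature; dispense cAMP-d2 then anti-cAMP cryptate; incubate 1 h at ambient; measure fluorescence intensity.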

[12] = target: Luciferin 4-monooxygenase (Photinus pyralis) (UniProt P08659); assay: qHTS assay to identify small molecule inhibitors of firefly luciferase (AID 1224835); further: nearly all actives have a fitted effect of over 25% in size; further: potency means the concentration at half of the fitted maximal effect
Luciferin 4-monooxygenase (Photinus pyralis), sequence (P08659 whole entry, looked up): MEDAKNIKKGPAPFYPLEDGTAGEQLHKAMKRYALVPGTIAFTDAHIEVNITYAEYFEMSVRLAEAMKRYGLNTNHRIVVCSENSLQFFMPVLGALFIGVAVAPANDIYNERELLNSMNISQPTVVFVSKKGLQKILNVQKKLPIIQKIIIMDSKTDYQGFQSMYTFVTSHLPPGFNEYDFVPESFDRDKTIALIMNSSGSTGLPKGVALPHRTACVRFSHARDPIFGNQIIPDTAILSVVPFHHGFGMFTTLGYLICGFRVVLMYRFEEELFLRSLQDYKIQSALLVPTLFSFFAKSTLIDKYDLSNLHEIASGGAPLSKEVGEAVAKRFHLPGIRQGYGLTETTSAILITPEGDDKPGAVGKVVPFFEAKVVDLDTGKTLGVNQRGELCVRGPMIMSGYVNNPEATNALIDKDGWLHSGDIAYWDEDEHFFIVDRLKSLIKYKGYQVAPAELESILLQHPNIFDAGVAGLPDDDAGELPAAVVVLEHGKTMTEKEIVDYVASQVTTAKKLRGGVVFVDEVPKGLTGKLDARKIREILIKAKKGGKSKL
Summary of the method: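 Biochemical qHTS: compounds run as interplate titrations against purified firefly enzyme, with D-luciferin and ATP each at its KM concentration. Light output recorded by CCD imaging.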

[13] = qHTS assay to identify small molecule antagonists of the estrogen related receptor (ERR) signaling pathway - cell viability counter screen (AID 1224818)
Summary of the method: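 ERR cells, 2,000 per well, compound added after 6 h and incubated 17.5 h at 37 C. Viability read by CellTiter-Fluor fluorescence after a further 30 min at 37 C.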

[14] = qHTS assay to identify small molecule antagonists of the estrogen related receptor signaling pathway with the pleiotropic PPARgamma coactivator (PGC) cell viability counter screen (AID 1224822)
Summary of the method: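 PGC/ERR cells rested 6 h, then compound-treated 17.5 h at 37 C. CellTiter-Fluor added for 30 min at 37 C, viability measured by fluorescence intensity.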

[15] = qHTS assay to identify small molecule antagonists of the estrogen related receptor signaling pathway with the pleiotropic PPARgamma coactivator (PGC) from Tox21 10K library (AID 1224841; call rule not given here; further: actives are mostly falling curves and most rising ones were filed inactive; nearly all actives have a fitted effect of over 50% in size; further: potency means the concentration at half of the fitted maximal effect)
Summary of the method: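 PGC/ERR cell line, 2,000 cells/well, pre-incubated 6 hours at 37 C, then exposed to compounds for 18 hours at 37 C; luciferase read with One-Glo luminescence after 30 min at room temperature.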

[16] = qHTS assay to identify small molecule agonists of the estrogen related receptor signaling pathway with the pleiotropic PPARgamma coactivator (PGC) from Tox21 10K library (AID 1224842); further: nearly all actives have a fitted effect of over 15% in size
Summary of the method: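 PGC/ERR reporter cell line, 2,000 cells per well, incubated 6 h at 37 C before 23 nL compound in DMSO was added. After 18 h at 37 C, One-Glo luminescence read following 30 min at room temperature.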

Row | Compound | Potency [1] | Potency [2] | Potency [3] | Potency [4] | Potency [5] | Potency [6] | Potency [7] | Potency [8] | Potency [9] | Potency [10] | Potency [11] | Potency [12] | outcome [13] | outcome [14] | Potency [15] | Potency [16]
1 | Brc1nc2ccccc2s1 | inactive | inactive | inactive | inactive | inactive | inactive | inactive | inactive | inactive | inactive | inactive |  |  |  |  | 
2 | C=C[C@@]1(C)CC(=O)[C@]2(O)[C@@]3(C)[C@@H](O)CCC(C)(C)[C@@H]3[C@H](O)[C@H](OC(C)=O)[C@@]2(C)O1 | 11 µM (active) and 7.56 µM (active) | inactive | inactive | inactive |  | inactive | inactive | 27.3 µM (active) and inactive | inactive | inactive | 17.2 nM (active) and 18.8 nM (active) |  |  |  |  | 
3 | OC[C@H]1O[C@@H]2O[C@H]3[C@H](O)[C@@H](O)[C@@H](O[C@H]4[C@H](O)[C@@H](O)[C@@H](O[C@H]5[C@H](O)[C@@H](O)[C@@H](O[C@H]6[C@H](O)[C@@H](O)[C@@H](O[C@H]7[C@H](O)[C@@H](O)[C@@H](O[C@H]1[C@H](O)[C@H]2O)O[C@@H]7CO)O[C@@H]6CO)O[C@@H]5CO)O[C@@H]4CO)O[C@@H]3CO | inactive | inactive | inactive |  | inactive | inactive | inactive | inactive | inactive | inactive | inactive |  |  |  |  | 
4 | C=C[Si](OCCOC)(OCCOC)OCCOC | inactive | inactive | inactive | inactive | inactive | inactive | inactive | inactive | inactive | inactive | inactive | inactive |  |  |  | 
5 | CCCCCCCCCCCCO | inactive | inactive | inactive |  | inactive | inactive | inactive | inactive | inactive | inactive | inactive | 31.3 µM (active) |  |  |  | 
6 | Nc1ccc2c(c1)C(=O)c1ccccc1C2=O | inactive | inactive | inactive | 338 nM (active) and 273 nM (active) |  | inactive | inactive | inactive | 1.34 µM (active) and 969 nM (active) | inactive |  | 2.78 µM (active) and 2.52 µM (active) |  |  |  | 
7 | NCCS(=O)(=O)O | inactive | inactive | inactive |  | inactive | inactive | inactive | inactive |  | inactive | inactive | 41.5 µM (active) and inactive | inactive | inactive |  | 
8 | C=CCNCC=C | inactive | inactive | inactive |  | inactive | inactive | inactive |  |  | inactive |  | inactive |  |  |  | 
9 | CC1(C)O[C@@H]2C[C@H]3[C@@H]4C[C@H](F)C5=CC(=O)C=C[C@]5(C)[C@@]4(F)[C@@H](O)C[C@]3(C)[C@]2(C(=O)CO)O1 | inactive | inactive | inactive | inactive | inactive | inactive | inactive |  |  | inactive | inactive | inactive |  |  |  | 
10 | CC(=O)Nc1ccc2c(c1)Cc1cc(NC(C)=O)ccc1-2 | inactive | inactive | inactive |  | inactive | inactive | inactive | inactive | inactive and 7.7 µM (active) | inactive | inactive | inactive |  |  |  | 
11 | CN1CCOCC1 | inactive | inactive | inactive |  | inactive | inactive | inactive | inactive | inactive | inactive |  |  |  |  | inactive | inactive
12 | c1ccc2c(c1)ccc1ncccc12 | inactive | inactive | inactive |  | inactive | inactive | inactive | inactive | 54.1 µM (active) and 48.6 µM (active) | inactive | inactive | 62.8 µM (active) and 35.6 µM (active) |  |  | inactive | inactive
13 | O=Cc1ccccc1C=O | inactive | inactive | 30.6 µM (active) and inactive |  | 54.5 µM (active) and inactive |  |  |  |  | inactive | 38.6 µM (active) and inactive | inactive |  |  |  | 
14 | Cc1ccc(C(C)(C)C)cc1 | inactive | inactive | inactive |  | inactive | inactive | inactive | inactive | inactive | inactive | inactive | inactive |  |  |  | 
15 | Oc1c(Cl)ccc(Cl)c1Cl | inactive | inactive | inactive |  | inactive | inactive | inactive | inactive | inactive | inactive |  | inactive |  |  | inactive | inactive
16 | c1ccc2c(c1)ccc1cc3c(ccc4ccccc43)cc12 | inactive | inactive | inactive | 152 nM (active) and 215 nM (active) | inactive | inactive | inactive |  |  | inactive | inactive |  |  |  |  | 
17 | COc1ccc(C(=O)c2ccccc2O)c(O)c1 | inactive | inactive | inactive | inactive | inactive | inactive | inactive | inactive |  | inactive | inactive | inactive |  |  | inactive | inactive
18 | C=CC(=O)OCCCC | inactive | inactive | inactive | inactive | inactive | inactive | inactive | inactive | inactive | inactive | inactive | inactive |  |  | inactive | inactive
19 | O=C1OC2(c3ccccc31)c1cc(I)c(O)c(I)c1Oc1c2cc(I)c(O)c1I | inactive | 27.4 µM (active) | 34.8 µM (active) and inactive |  | 15.5 µM (active) [middle of 4 runs] | 15.5 µM (active) [middle of 4 runs] | 15.4 µM (active) [middle of 4 runs] | 6.13 µM (active) and inactive and 14.8 µM (active) | inactive | 13.7 µM (active) and 19.6 µM (active) and 16.6 µM (active) |  |  |  |  | 15.4 µM (active) and 15.5 µM (active) | inactive
20 | COc1ccc2nc(N)sc2c1 | inactive | inactive | inactive |  | inactive | inactive | inactive | inactive | 54.5 µM (active) and 27.3 µM (active) | inactive | inactive | 35.6 µM (active) and 31.7 µM (active) |  |  |  | 
